AMA1 RON2 block: AMA1-RON2 (P. falciparum) interaction inhibition; AlphaScreen AMA1-biotinylated RON2 peptide binding; Potency, µM (titrated, usually from 58.2 µM), actives largely listed as inhibitors; hit rate 0.2% among 360,000; further: nearly all actives have a fitted effect of over 45% in size
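AMA1 (3D7) with his tag at 25 nM final met compounds first, then biotinylated RON2 peptide at 25 nM; detection used donor plus acceptor beads, 10 µg/mL apiece, read by AlphaScreen after 30 min at room temperature.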
Pf growth 96h: inhibits malaria parasite growth, 96 h; Potency, µM (titrated, usually from 28.7 µM), actives largely listed as inhibitors; hit rate 6.9% among 320,000; P. falciparum luciferase reporter growth, 96 h
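Infected RBCs, 2% Hct / 0.05% parasitemia final; luciferase-reporter P. falciparum; cpd 96 h, 37 C, 5% CO2; luciferase detection reagent; luminescence.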
Pf growth 48h: inhibits P. falciparum growth in the first generation, 48 h; Potency, µM (highest dose often 28.7 µM), actives largely listed as inhibitors; AID 504832; P. falciparum luciferase growth in erythrocytes, 48 h; hit rate 5.9% among 310,000
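Cell-based growth assay: transgenic P. falciparum expressing firefly luciferase, cultured in red cells within RPMI 1640 containing 0.5% w/v Albumax, 24 mM bicarbonate and gentamycin. A drop in luciferase activity indicates inhibition.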
NS1 inh: blocks influenza NS1 protein function; Potency, µM (highest dose often 46.1 µM); hit rate 0.4% among 270,000; calls by dose curve; further: actives are rising curves; nearly all actives have a fitted effect of over 50% in size
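Read-out: OD600 growth recovery of NS1-expressing budding yeast. Cells grown overnight at 30C in -URA glucose medium, washed, resuspended and diluted 1:100 in 2% galactose assay medium, pH 6.0. Same strain lacking NS1 served as positive control.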
Sm TGR inh: inhibitors of Schistosoma mansoni thioredoxin glutathione reductase | purified TGR, DTNB reduction, TNB absorbance 405 nm | Potency, µM (series often up to 114 µM), usual class: inhibitors | hit rate 3% among 360,000 | AID 485364; further: nearly all actives have a fitted effect of over 60% in size
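First, TGR (20 nM dispensed) and NADPH were mixed with compound. Second, a 15 min room-temperature incubation followed. Third, further NADPH and then DTNB were added to start the reaction. Finally, TNB absorbance was monitored kinetically.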
A number is an active result; 0 = inactive; ? = inconclusive; - = no result shown; [ ] = another dose, or the depositor's remark. This is a sample that favours compounds with a hit; in the whole collection about 11% have one here. Unless noted, the call rests on the fitted dose curve; in most records, active means well fitted curve in the direction sought with a large enough effect; inconclusive means small, poorly fitted or top-dose-only effect, or another doubt; inactive means no such curve, though single readings can be large; an effect the other way counts as inactive or inconclusive.

SMILES	AMA1 RON2 block	Pf growth 96h	Pf growth 48h	NS1 inh	Sm TGR inh
O=C(NCc1ccccc1Cl)c1ccc2sc([C@@H]3O[C@H](CO)[C@H](O)[C@H](O)[C@H]3O)nc2c1	0	-	-	-	-
COc1ccc(CNC(=O)C[C@H]2C(=O)N(Cc3ccc(OC)cc3)C[C@@H]2Cc2ccccc2)cc1	0	?	?	0	0
O=[N+]([O-])c1c2ccccc2cc2ccccc12	0	?	2.6µM	-	0
COc1ccc(NC(=O)CN(C)C(=O)COc2ccccc2Cc2ccccc2)cc1	0	?	9.28µM	-	0
COc1ccccc1CNc1ccc(N2CCCCC2)cc1	?	?	?	0	10µM
Cc1nn(-c2ccccc2)c(C)c1C(=O)OCC(=O)Nc1cccc(S(N)(=O)=O)c1	0	?	?	-	0
CC1C(=O)N2CCCc3cc(NC(=O)C(=O)NCCc4c[nH]c5ccccc45)cc1c32 (stereo not given)	0	4.1µM	1.5µM	-	0
COc1ccc(/C=N/NC(=S)Nc2ccccc2)cc1COc1ccc(Br)cc1	0	3.7µM	?	0	0
O=C(NCC(=O)N1CCN(Cc2ccccc2)CC1)c1cc(Cl)cc([N+](=O)[O-])c1	0	-	-	-	-
CN(C)CCNC(=O)c1c(CSc2ccccc2)noc1C(=O)NCc1ccccc1	0	9.3µM	?	0	0
c1ccc(-c2noc(CN3CCN(c4ccccc4)CC3)n2)cc1	0	7.4µM	-	0	0
COc1ccc(S(=O)(=O)N2CCc3ccccc32)cc1C(=O)Nc1ccc(C(N)=O)cc1	0	7.4µM	?	-	0
C/C=C1\NC(=O)[C@H](C)NC(=O)[C@@H](NC(=O)[C@@H](Cc2ccc(O)cc2)NC(=O)[C@@H](NC(=O)/C(C)=C/C)C(C)C)[C@@H](C)OC(=O)[C@H](CCCCc2ccc(O)cc2)NC(=O)[C@@H](CCC(=O)OC)NC1=O	0	-	-	-	-
Nc1nc(NCC2CCCO2)nc(Nc2ccccc2)c1[N+](=O)[O-] (stereo not given)	0	?	10µM	0	0
CCc1ccccc1NC(=O)c1cc(S(=O)(=O)NCCc2ccc(OC)c(OC)c2)ccc1F	-	-	-	-	0
CC(C)N(Cc1ccccc1)C(=O)Cn1ncc2c([nH]c3ccccc32)c1=O	-	-	-	-	0
C/C(CC(=O)Nc1ccc(N(C)C)cc1)=N\NC(=O)c1cnccn1	0	0	?	0	35µM
CCCCCCn1cc(C(=O)O)c(=O)c2cc(F)c(N3CCN(C)CC3)cc21	0	?	0	0	0
Cc1ccc(C)c(NC(=O)C2CCN(c3nn4c(=O)cc(C)nc4s3)CC2)c1	-	-	-	-	0
CCOc1ccc(C(C)=O)cc1N1C(=O)C2C3C=CC(C3)C2C1=O (stereo not given)	0	0	-	0	?
CCOC(=O)N1CCC(NC(=O)c2ccc3c(c2)N(Cc2ccc(F)cc2)CCS3)CC1	0	?	4.7µM	0	0
O=C(Nc1ccc(Cl)c(S(=O)(=O)N2CCCC2)c1)c1nn(CCO)c(=O)c2ccccc12	0	?	?	-	0
CCCN(Cc1cccs1)C(=O)Nc1ccc(F)c(Cl)c1	-	-	-	-	0
COC(=O)C(=O)C1CCc2c(Cl)cc(OC)c(OC)c2C1=O (stereo not given)	0	-	-	-	-
Cc1ccc(CNS(=O)(=O)c2ccc3c(c2)n(C)c(=O)c(=O)n3C)cc1	0	0	0[1.15 µM]	0	0
SMILES	AMA1 RON2 block	Pf growth 96h	Pf growth 48h	NS1 inh	Sm TGR inh
O=C1C(=Cc2cccs2)C(=O)c2ccccc21	0	0	0	0	0
CC(C)Cc1ccc(/C=C/C(=O)NC2CC2)cc1	0	2.08µM	?	0	0
Cn1c(O)c(C(c2ccncc2)c2c(O)n(C)c(=S)n(C)c2=O)c(=O)n(C)c1=S	0	-	0	0	16µM
CCN(CC)S(=O)(=O)c1ccc(N2CCN(C)CC2)c(NC(=O)CN2C(=O)NC3(CCCCC3)C2=O)c1	0	-	-	-	-
O=S(=O)(c1ccc(Cl)cc1)c1ccccn1	0	0	0	0	0
COc1ccc(CNC(=O)C(C)Sc2ccc(S(=O)(=O)N3CCOCC3)cn2)cc1 (stereo not given)	0	0	?	-	0
COc1cccc(-c2nc(CS(=O)(=O)CC(=O)NCCc3ccc(Cl)cc3)c(C)o2)c1	-	-	-	-	0
CCO[C@@H]1OC(C(=O)N2CCN(Cc3ccccc3)CC2)=C[C@H](c2ccc(C(F)(F)F)cc2)[C@H]1CCCO	0	15µM	?	0	?
CC1CCc2onc(C(=O)Nc3ccc(Cl)cc3)c2C1 (stereo not given)	-	-	-	-	0
Cc1ccc2[nH]c3c(=O)n(CC(=O)N4CCN(c5ccccc5F)CC4)ncc3c2c1	-	-	-	-	0
Cc1nnc(SCC(=O)N2CCCC(N3CCN(c4ccc(F)cc4)CC3)C2)o1 (stereo not given)	0	0	0	0	0
CSc1nc(N(C)CCO)c2sc3nc(-c4ccco4)c4c(c3c2n1)CCC4	11.9µM	?	?	?	1.41µM
COc1ccc(C)cc1S(=O)(=O)N(CC(=O)NCc1ccc(Cl)cc1)Cc1ccccc1	0	12µM	-	0	0
CCC(CC)Nc1ccc(C(CC(N)=O)NC(=O)c2ccccc2)cc1[N+](=O)[O-] (stereo not given)	0	?	0	0	0
COc1ccc(NC(=O)Cn2c(=O)n(-c3cccc(C)c3)c(=O)c3c2c2cc(C)ccc2n3C)cc1Cl	-	-	-	-	0
OC1(Cc2cc(-c3ccccc3)no2)CCN(CCCc2ccccc2)CC1	0	3.3µM	6.6µM	0	0
CC(=O)Nc1ccc(NC(=O)c2ccc(COc3ccc(C)cc3)o2)cc1	0	9.28µM	0	0	0
COc1ccc(C2c3ccc(O)cc3Oc3ncn4nc(-c5cccnc5)nc4c32)cc1OC (stereo not given)	0	4.15µM	5.22µM	0	0
O=C(CN(c1ccccc1)S(=O)(=O)c1ccccc1[N+](=O)[O-])N1CCCC1	0	0	?	0	0
CC12CCC(C1)C(C)(C)C2OC(=O)c1ccccc1C(=O)O (stereo not given)	0	0	0	0	0
CN1CCc2c(sc3c2C(=O)NC(/C=C\c2ccccc2)N3)C1 (stereo not given)	0	0	0	0	10µM
c1ccc(-c2cn(-c3ccccc3)c3[n+]2CCCS3)cc1	0	?	?	0	0
Cc1cn([C@H]2C[C@H](O)[C@@H](CCC(=O)NCc3ccc(N(C)C)cc3)O2)c(=O)[nH]c1=O	0	-	-	-	-
COc1ccc(-c2nc(-n3c(C)c(C(C)=O)c(C(C)=O)c3C)sc2C)cc1	0	0	?	0	0
CCOC(=O)Nc1ccc2c(c1)N(C(=O)CCN1CCN3CCCC3C1)c1ccccc1CC2 (stereo not given)	0	15µM	0	0	0
SMILES	AMA1 RON2 block	Pf growth 96h	Pf growth 48h	NS1 inh	Sm TGR inh
Cc1ccc(-c2nc(CN3CCCC(C(=O)N4CCOCC4)C3)c(C)o2)cc1 (stereo not given)	0	0	0	0	0
CCCNS(=O)(=O)c1cccc(C(=O)OCc2cc(=O)oc3cc(OC)ccc23)c1	0	?	?	0	0
COc1ccc(S(=O)(=O)N2CCN(C(=O)c3cc(-c4ccccc4OC)n[nH]3)CC2)cc1	0	0	1.3µM	0	0
CC(C1CC1)N(Cc1ccccc1)C(=S)Nc1ccccc1Cl (stereo not given)	0	11.7µM	?	-	0
COC(=O)CC1C(=O)NCCN1C(=O)c1ccc2oc(C(C)C)nc2c1 (stereo not given)	0	15µM	0	0	0
COc1ccc(OCC(O)CN2CCC(CN3C(=O)c4cccc5cccc(c45)C3=O)CC2)cc1 (stereo not given)	0	0	8.3µM	0	0
COc1ccc(NC(=O)CCNS(=O)(=O)c2ccc3c(c2)CCN3C(=O)C2CC2)cc1Cl	-	-	-	-	0
Cc1cc(Nc2nc3ccccc3nc2Cl)n(-c2ccc([N+](=O)[O-])cc2)n1	0	1µM	-	0	0

Screening data deposited in PubChem by National Center for Advancing Translational Sciences (NCATS).
